{
  "source": "PubChem BioAssay (NCI)",
  "note": "This is part of a sample that, as a whole, favours compounds with a hit. Of some 83,000 tested, about 20% had one in any assay.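 Compound tested at a single concentration for 48 hours in 96-well plates; a percent growth value below 10 was scored as active.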 Unmarked numbers belong to inactive results. Active and inactive are the calls of the source.",
  "data": [
    {"test_system": "COLO 205 colon", "assay": "NCI-60 one-dose screen, 48 h (100 = growth as untreated, 0 = no growth, -100 = all killed)", "conditions": "10 µM unless noted", "values": [
      {"smiles": "O=NN(Cc1cccnc1)C(=O)NC1CCCCC1", "growth": "111%"},
      {"smiles": "FC(F)(F)c1cccc(CNC2CCN(CCc3ccccc3)CC2)c1", "growth": "76.2%"},
      {"smiles": "COc1ccc(CCN2C(=O)/C(=C/c3ccc(C4Oc5ccccc5C5CC(c6cccc(OC)c6)=NN54)cc3)SC2=S)cc1", "note": "(stereo not drawn)", "growth": "107%"},
      {"smiles": "COc1cc(-c2c3c(cn2S(=O)(=O)c2ccccc2)-c2nc(N)sc2CC3)cc(OC)c1OC", "growth": "-1.14% (active)"},
      {"smiles": "CCC1=C[C@@H]2CN(C1)Cc1c([nH]c3ccccc13)[C@@](C(=O)OC)(c1cc3c(cc1OC)N(C)[C@H]1[C@@](O)(C(=O)OC)[C@H](OC(C)=O)[C@]4(CC)[C@@H]5C[C@@H]5CN5CC[C@]31[C@@H]54)C2", "growth": "-86% (active)"},
      {"smiles": "O=C(O)CCCN1C(=O)C2C3CCC(C3)C2C1=O", "note": "(stereo not drawn)", "growth": "119%"},
      {"smiles": "CCOC(=O)CSc1c(-c2ccccc2)c2cc(Cl)ccc2[nH]c1=O", "growth": "110%"},
      {"smiles": "COc1ccc(C2C3=C(COC3=O)N(CCO)c3cc4c(cc32)CCC4)cc1", "note": "(stereo not drawn)", "growth": "52.1%"},
      {"smiles": "Cc1c(C(=O)OCCO)cc(-c2ccc(Cl)cc2)n1-c1ccc(Cl)cc1Cl", "growth": "108%"},
      {"smiles": "NC1C(N)C(N)C1N", "note": "(stereo not drawn)", "growth": "107%"},
      {"smiles": "Oc1[nH]c2ccccc2c1N=Nc1nnc2n1N=C(c1ccccc1)CS2", "growth": "105%"},
      {"smiles": "O=NN(C(=O)NC1CCC(C(=O)O)CC1)C1CCC(C(=O)O)CC1", "note": "(stereo not drawn)", "growth": "115%"},
      {"smiles": "Nc1ccc(-c2nn3c(CCC(=O)c4nc5ncccc5[nH]4)nnc3s2)c(O)c1", "growth": "99.6%"},
      {"smiles": "CCOc1ccc2c(c1)CN(Cc1ccc(Cl)cc1)CO2", "growth": "76.7%"},
      {"smiles": "CCN(CC)CCCNc1ccnc2cc3ccccc3cc12", "growth": "74.8%"},
      {"smiles": "Cc1ccc2cccc(Oc3ccc(Nc4ncnc5onc(-c6ccccc6)c45)cc3)c2n1", "growth": "59.1%"},
      {"smiles": "CCCc1c(C)c2sc(=O)[nH]c2[nH]c1=O", "growth": "113%"},
      {"smiles": "CC(C)[C@H](NC(=O)Cn1cc(C(=O)O)nn1)C(=O)O", "growth": "119%"},
      {"smiles": "CC1CCCCN1CCCNC(=O)c1ccc2c(c1)sc1nc(-c3ccc(F)cc3)cn12", "note": "(stereo not drawn)", "growth": "98%"},
      {"smiles": "CN(C)c1ccc(/C=C/c2ccnc3c(O)cccc23)cc1", "growth": "99.7%"},
      {"smiles": "NC(=O)CSc1nc(-c2ccc(F)cc2)cc(-c2ccco2)n1", "growth": "111%"},
      {"smiles": "Clc1ccc(COc2ccc(Nc3ncnc4onc(-c5ccccc5)c34)cc2)cc1", "growth": "93.5%"},
      {"smiles": "O=S1(=O)N(Cc2ccccc2)[C@@H](Cc2ccccc2)C2O[C@H]2[C@H](Cc2ccccc2)N1Cc1ccccc1", "note": "(stereo partly drawn)", "growth": "61.8%"},
      {"smiles": "COc1cc(/C=C2\\CN(C)C/C(=C\\c3cc(CN4CCCC4)c(O)c(OC)c3)C2=O)cc(CN2CCCC2)c1O", "growth": "49%"},
      {"smiles": "COc1cc(/C=C2\\CN(S(=O)(=O)c3ccccc3)C/C(=C\\c3cc(CN4CCCC4)c(O)c(OC)c3)C2=O)cc(CN2CCCC2)c1O", "growth": "-30.4% (active)"},
      {"smiles": "COc1ccc(-c2nc(N3CCN(C(=O)C4CCCCC4)CC3)c3c4c(sc3n2)CCCC4)cc1", "growth": "-38.5% (active)"},
      {"smiles": "Nc1cccc(Nc2cc(S(=O)(=O)O)c(N)c3c2C(=O)c2ccccc2C3=O)c1", "growth": "110%"},
      {"smiles": "CCCCNc1nc(NC(C)(C)C)nc(NC(C)(C)C)n1", "growth": "63.5%"},
      {"smiles": "COc1ccc(OC)c(NC(=O)/C(C#N)=C/c2ccco2)c1", "growth": "92.8%"},
      {"smiles": "O=c1oc2ccc(Br)cc2c(=O)n1-c1ccc(Cl)cc1F", "growth": "21.5%"},
      {"smiles": "COc1ccc(C2=NN(/C=C3\\SC(=O)NC3=Nc3ccc(F)cc3)C(c3ccc(F)cc3)C2)cc1", "note": "(stereo not drawn)", "growth": "106%"},
      {"smiles": "Nc1no[n+]([O-])c1-c1nnc2c(n1)-c1ccccc1C2=O", "growth": "42.1%"},
      {"smiles": "C=CCN1C(=O)/C(=c2\\sc3n(c2=O)NC2C(N=3)N(CC)C(=O)N2CC)c2ccccc21", "note": "(stereo not drawn)", "growth": "11.1%"},
      {"smiles": "O=C1/C(=C/c2ccc(O)cc2)COc2ccc(O)cc21", "growth": "114%"},
      {"smiles": "COc1cc(/C=C/C(=O)c2c(C)nc3ccccc3c2/C=C/c2ccccc2)cc(OC)c1OC", "growth": "4.78% (active)"},
      {"smiles": "O=c1oc2ccc(F)cc2c(=O)n1-c1ccc(Cl)cc1F", "growth": "11.7%"},
      {"smiles": "CC1(C)CC2(C)OC2C2(C1)N=NC(=Nc1ccccc1)O2", "note": "(stereo not drawn)", "growth": "73%"},
      {"smiles": "CCN1C(=O)N(CC)C2Nn3c(s/c(=C4\\C(=O)N(C(C)C)c5ccccc54)c3=O)=NC21", "note": "(stereo not drawn)", "growth": "7.65% (active)"},
      {"smiles": "O=c1c(-c2nc3ccccc3[nH]2)cc2ccccc2n1Cc1cn(Cc2ccc(F)cc2)nn1", "growth": "18.2%"}
    ]},
    {"test_system": "DU-145 prostate", "assay": "NCI-60 one-dose screen, 48 h (100 = growth as untreated, 0 = no growth, -100 = all killed)", "conditions": "10 µM unless noted", "values": [
      {"smiles": "O=NN(Cc1cccnc1)C(=O)NC1CCCCC1", "growth": "116%"},
      {"smiles": "FC(F)(F)c1cccc(CNC2CCN(CCc3ccccc3)CC2)c1", "growth": "59.1%"},
      {"smiles": "COc1ccc(CCN2C(=O)/C(=C/c3ccc(C4Oc5ccccc5C5CC(c6cccc(OC)c6)=NN54)cc3)SC2=S)cc1", "note": "(stereo not drawn)", "growth": "101%"},
      {"smiles": "COc1cc(-c2c3c(cn2S(=O)(=O)c2ccccc2)-c2nc(N)sc2CC3)cc(OC)c1OC", "growth": "0.0609% (active)"},
      {"smiles": "CCC1=C[C@@H]2CN(C1)Cc1c([nH]c3ccccc13)[C@@](C(=O)OC)(c1cc3c(cc1OC)N(C)[C@H]1[C@@](O)(C(=O)OC)[C@H](OC(C)=O)[C@]4(CC)[C@@H]5C[C@@H]5CN5CC[C@]31[C@@H]54)C2", "growth": "-17.9% (active)"},
      {"smiles": "O=C(O)CCCN1C(=O)C2C3CCC(C3)C2C1=O", "note": "(stereo not drawn)", "growth": "115%"},
      {"smiles": "CCOC(=O)CSc1c(-c2ccccc2)c2cc(Cl)ccc2[nH]c1=O", "growth": "103%"},
      {"smiles": "COc1ccc(C2C3=C(COC3=O)N(CCO)c3cc4c(cc32)CCC4)cc1", "note": "(stereo not drawn)", "growth": "78.5%"},
      {"smiles": "Cc1c(C(=O)OCCO)cc(-c2ccc(Cl)cc2)n1-c1ccc(Cl)cc1Cl", "growth": "62.9%"},
      {"smiles": "NC1C(N)C(N)C1N", "note": "(stereo not drawn)", "growth": "134%"},
      {"smiles": "Oc1[nH]c2ccccc2c1N=Nc1nnc2n1N=C(c1ccccc1)CS2", "growth": "84.1%"},
      {"smiles": "O=NN(C(=O)NC1CCC(C(=O)O)CC1)C1CCC(C(=O)O)CC1", "note": "(stereo not drawn)", "growth": "112%"},
      {"smiles": "Nc1ccc(-c2nn3c(CCC(=O)c4nc5ncccc5[nH]4)nnc3s2)c(O)c1", "growth": "96.5%"},
      {"smiles": "CCOc1ccc2c(c1)CN(Cc1ccc(Cl)cc1)CO2", "growth": "38.3%"},
      {"smiles": "CCN(CC)CCCNc1ccnc2cc3ccccc3cc12", "growth": "73.8%"},
      {"smiles": "Cc1ccc2cccc(Oc3ccc(Nc4ncnc5onc(-c6ccccc6)c45)cc3)c2n1", "growth": "94.4%"},
      {"smiles": "CCCc1c(C)c2sc(=O)[nH]c2[nH]c1=O", "growth": "114%"},
      {"smiles": "CC(C)[C@H](NC(=O)Cn1cc(C(=O)O)nn1)C(=O)O", "growth": "114%"},
      {"smiles": "CC1CCCCN1CCCNC(=O)c1ccc2c(c1)sc1nc(-c3ccc(F)cc3)cn12", "note": "(stereo not drawn)", "growth": "105%"},
      {"smiles": "CN(C)c1ccc(/C=C/c2ccnc3c(O)cccc23)cc1", "growth": "13.9%"},
      {"smiles": "NC(=O)CSc1nc(-c2ccc(F)cc2)cc(-c2ccco2)n1", "growth": "111%"},
      {"smiles": "Clc1ccc(COc2ccc(Nc3ncnc4onc(-c5ccccc5)c34)cc2)cc1", "growth": "72.7%"},
      {"smiles": "O=S1(=O)N(Cc2ccccc2)[C@@H](Cc2ccccc2)C2O[C@H]2[C@H](Cc2ccccc2)N1Cc1ccccc1", "note": "(stereo partly drawn)", "growth": "34.3%"},
      {"smiles": "COc1cc(/C=C2\\CN(C)C/C(=C\\c3cc(CN4CCCC4)c(O)c(OC)c3)C2=O)cc(CN2CCCC2)c1O", "growth": "60.8%"},
      {"smiles": "COc1cc(/C=C2\\CN(S(=O)(=O)c3ccccc3)C/C(=C\\c3cc(CN4CCCC4)c(O)c(OC)c3)C2=O)cc(CN2CCCC2)c1O", "growth": "-16.7% (active)"},
      {"smiles": "COc1ccc(-c2nc(N3CCN(C(=O)C4CCCCC4)CC3)c3c4c(sc3n2)CCCC4)cc1", "growth": "-21.9% (active)"},
      {"smiles": "Nc1cccc(Nc2cc(S(=O)(=O)O)c(N)c3c2C(=O)c2ccccc2C3=O)c1", "growth": "119%"},
      {"smiles": "CCCCNc1nc(NC(C)(C)C)nc(NC(C)(C)C)n1", "growth": "74.6%"},
      {"smiles": "COc1ccc(OC)c(NC(=O)/C(C#N)=C/c2ccco2)c1", "growth": "116%"},
      {"smiles": "O=c1oc2ccc(Br)cc2c(=O)n1-c1ccc(Cl)cc1F", "growth": "16.4%"},
      {"smiles": "COc1ccc(C2=NN(/C=C3\\SC(=O)NC3=Nc3ccc(F)cc3)C(c3ccc(F)cc3)C2)cc1", "note": "(stereo not drawn)", "growth": "102%"},
      {"smiles": "Nc1no[n+]([O-])c1-c1nnc2c(n1)-c1ccccc1C2=O", "growth": "1.97% (active)"},
      {"smiles": "C=CCN1C(=O)/C(=c2\\sc3n(c2=O)NC2C(N=3)N(CC)C(=O)N2CC)c2ccccc21", "note": "(stereo not drawn)", "growth": "26%"},
      {"smiles": "O=C1/C(=C/c2ccc(O)cc2)COc2ccc(O)cc21", "growth": "104%"},
      {"smiles": "COc1cc(/C=C/C(=O)c2c(C)nc3ccccc3c2/C=C/c2ccccc2)cc(OC)c1OC", "growth": "-0.597% (active)"},
      {"smiles": "O=c1oc2ccc(F)cc2c(=O)n1-c1ccc(Cl)cc1F", "growth": "17.1%"},
      {"smiles": "CC1(C)CC2(C)OC2C2(C1)N=NC(=Nc1ccccc1)O2", "note": "(stereo not drawn)", "growth": "67.2%"},
      {"smiles": "CCN1C(=O)N(CC)C2Nn3c(s/c(=C4\\C(=O)N(C(C)C)c5ccccc54)c3=O)=NC21", "note": "(stereo not drawn)", "growth": "38%"},
      {"smiles": "O=c1c(-c2nc3ccccc3[nH]2)cc2ccccc2n1Cc1cn(Cc2ccc(F)cc2)nn1", "growth": "-23.5% (active)"}
    ]}
  ]
}
